Assay outcomes from PubChem BioAssay.
The list is not random: actives were taken first. Their share in the collection is about 3.7%.
RGS4 inh – Inhibitors of Regulator of G Protein Signaling (RGS) 4: qHTS | Regulator of G-protein signaling 4 (Homo sapiens), P49798 | Transcreener GDP fluorescence polarization, RGS4-accelerated GTP hydrolysis | Potency, µM (top dose mostly 114 µM), actives largely listed as inhibitors | hit rate 0.039% among 390,000; also: nearly all actives have a fitted effect of over 75% in size
Target sequence (P49798 whole entry, looked up): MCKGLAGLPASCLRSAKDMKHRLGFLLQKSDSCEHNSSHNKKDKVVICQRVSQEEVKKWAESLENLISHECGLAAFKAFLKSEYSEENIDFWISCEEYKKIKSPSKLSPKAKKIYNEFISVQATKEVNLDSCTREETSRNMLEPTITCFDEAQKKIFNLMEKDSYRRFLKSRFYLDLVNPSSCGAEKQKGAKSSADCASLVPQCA
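MLSMR compounds (23 nl, pin-transferred) preincubated 10 min at room temperature with a 500nM (2x) first reagent, then RGS4 at 900nM (2x) plus Transcreener GDP mix added; fluorescence polarization (620/688 nm) read before and after 90 min at 30 °C.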
DRD3 antagonist – qHTS of D3 Dopamine Receptor Antagonist: qHTS | D3R cells, DiscoveRx beta-arrestin luminescence, antagonist mode; active compounds read low | AID 652054, 2013 | D(3) dopamine receptor (Homo sapiens), P35462 | hit rate 2.5% among 360,000 | max response, negative = inhibition, %; in the data active = max response below about -50%; inconclusive = no clear call, values can overlap the other calls
Target sequence (P35462 whole entry, looked up): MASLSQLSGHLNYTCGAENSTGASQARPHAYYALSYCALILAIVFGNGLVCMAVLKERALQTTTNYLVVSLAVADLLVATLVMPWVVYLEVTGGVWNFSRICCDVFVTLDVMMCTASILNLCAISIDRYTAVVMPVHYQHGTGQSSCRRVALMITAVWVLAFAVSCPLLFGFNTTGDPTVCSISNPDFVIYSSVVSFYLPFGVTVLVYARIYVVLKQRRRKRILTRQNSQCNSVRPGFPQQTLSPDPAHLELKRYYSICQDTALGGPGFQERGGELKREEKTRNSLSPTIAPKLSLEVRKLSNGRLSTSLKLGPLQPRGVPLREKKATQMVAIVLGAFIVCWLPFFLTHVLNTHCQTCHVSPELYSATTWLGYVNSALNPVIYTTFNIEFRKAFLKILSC
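Cells expressing the human receptor were seeded at 1500 cells/well, incubated overnight at 37 degrees C in 5% CO2, then exposed to library compounds with dopamine controls for 90 minutes at 37 degrees C before luminescent detection.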
PTHR1 agonist – qHTS for PTHR1 Agonists: Primary Screen; Potency, µM (doses to about 115 µM), most hits filed as activators; HEK293 GP2 PTHR1 cells, GloSensor cAMP luminescence, 1 h; hit rate 0.075% among 410,000; also: nearly all actives have a fitted effect of over 55% in size
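HEK-293-derived GP2 cells expressing PTHR1 and a GloSensor cAMP reporter, 3,000/well, plated overnight, given luciferin plus IBMX (each 0.5 mM as added) for 1 h at 37 °C, then compound for 1 h at 37 °C. Luminescence was read after 15 min at room temperature.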
B2AR arrestin – qHTS assay of beta-arrestin-biased ligands of beta2-adrenergic receptor; beta-arrestin recruitment to beta2AR, cell-based reporter; Beta-2 adrenergic receptor (Homo sapiens), P07550; AID 492947, 2010; Potency, µM (doses to about 46.1 µM), hits mostly activators; hit rate 0.02% among 330,000; also: nearly all actives have a fitted effect of over 65% in size
D3 ag – qHTS of D3 Dopamine Receptor Agonist: qHTS; D(3) dopamine receptor (Homo sapiens), P35462; D3R DiscoveRx beta-arrestin cells, luminescence, 90 min; max activation, %; hit rate 0.58% among 410,000; AID 652048, 2013; in the data active = max activation above about 30%
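Agonist-mode cell screen: cells plated at 1500/well and incubated overnight at 37 °C, then exposed to library compounds for 90 min at 37 °C. Detection reagent was added for 30–60 min at room temperature, and luminescence was read.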
BRCA1 expr up – qHTS Assay to Identify Small Molecule Activators of BRCA1 Expression | AID 624202, 2012 | MCF7-BRCA1-FFLuc reporter, luminescence, 48 h; response scale: scaled: vehicle 0%, 10 µM genistein 100% | Potency, µM (top dose mostly 46.1 µM), usual class: activators | hit rate 1.1% among 380,000; also: nearly all actives have a fitted effect of over 80% in size
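Luminescence from a BRCA1-driven firefly luciferase in MCF7 cells was the read-out, taken 15 min after substrate addition following 48 h compound exposure at 37 °C. Data were normalized to a 10 microM genistein control and DMSO vehicle.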
Of the large screens only hits and unclear results are named; the others gave an inactive call. Unless noted, calls follow the shape of the dose curve; as a rule, active = well fitted curve in the direction sought with a large enough effect; inconclusive = small, poorly fitted or top-dose-only effect, or another doubt; inactive = no such curve, though single readings can be large; an effect the other way counts as inactive or inconclusive.

CCc1ccc(S(=O)(=O)/N=C2\C=C(Nc3ccc(C(=O)O)cc3)C(=O)c3ccccc32)cc1	DRD3 antagonist -68
c1ccc(OCc2nc(-c3cccs3)no2)cc1	BRCA1 expr up 11µM
Cc1ccc(Cl)cc1NC(=O)CSc1ccc(C(=O)O)cn1	none (no result: DRD3 antagonist, B2AR arrestin, BRCA1 expr up)
COc1ccc(OC)c(/C=N/NC(=O)c2cc(-c3ccc(C)o3)nc3ccccc23)c1	D3 ag 37
COc1ccc(N(C)C(=O)c2nc(-c3cccc(F)c3)n3c2CCCCC3)c(OC)c1	none (no result: DRD3 antagonist, B2AR arrestin, BRCA1 expr up)
COc1ccccc1NS(=O)(=O)c1cc(C(=O)N2CCCC2)ccc1C	none
Cc1ccc2ccccc2c1C(O)c1ncc(-c2ccccc2F)[nH]1 (stereo not given)	none (no result: RGS4 inh, B2AR arrestin)
Cc1onc(-c2ccccc2Cl)c1C(=O)NCc1ccccn1	DRD3 antagonist -58
COc1ccccc1/C=C/C(=O)NCCC1=CCCCC1	DRD3 antagonist inconclusive, BRCA1 expr up 2.8µM
CCOC(=O)c1ccccc1NC(=O)CSc1nnnn1C1CCCCC1	DRD3 antagonist -77
COc1cc(Br)cc(C=Nc2cccc(C(F)(F)F)c2)c1O	DRD3 antagonist -81
CC1Nc2ncnc(N3CCN(c4ccccn4)CC3)c2N(Cc2ccccc2)C1=O (stereo not given)	DRD3 antagonist -106
CC(C)CCCC(C)N (stereo not given)	none (no result: RGS4 inh, DRD3 antagonist, PTHR1 agonist, B2AR arrestin, BRCA1 expr up)
CCCCNc1c(-c2ccc(-c3cccc(Cl)c3)cc2)nc2ccccn12	D3 ag 63, BRCA1 expr up 8.9µM
CSc1ccc(-c2nnn(Cc3ccccn3)n2)cc1	BRCA1 expr up 8.91µM
C[C@]12CCC[C@H](O1)c1c(cc3c(c1O)C(=O)c1c(O)cc(O)cc1C3=O)O2	none (no result: B2AR arrestin)
O=C(COc1cccnc1[N+](=O)[O-])Nc1cc(Cl)ccc1Cl	BRCA1 expr up 11µM
COc1ccc(-c2coc3cc(O)ccc3c2=O)cc1	BRCA1 expr up inconclusive (no result: B2AR arrestin)
CC1(C)CC(C)(c2ccc(O)cc2O)N(c2ccc3ccccc3c2)C(=S)N1 (stereo not given)	DRD3 antagonist -62
CN1c2ccccc2C(=O)/C(=C\Nc2ccc(F)cc2F)S1(=O)=O	none
CC1C(=O)N(Cc2cn(CCC3OCCO3)nn2)CCS(=O)(=O)N1Cc1ccc(-c2ccc(Cl)c(Cl)c2)cc1 (stereo not given)	none (no result: RGS4 inh, B2AR arrestin)
CCOC(=O)N1CCC(Nc2c(Nc3cccc(CC)c3)c(=O)c2=O)CC1	DRD3 antagonist -62
N/C(Cc1cccs1)=N\OC(=O)COc1ccc(Cl)cc1Cl	BRCA1 expr up 11µM
COc1cccc(Nc2nc3ccc(C)cc3nc2-n2nc(C)cc2C)c1	none (no result: DRD3 antagonist, B2AR arrestin, BRCA1 expr up)
CN(C)/C=N/C(=S)Nc1ccc(Cl)cc1	BRCA1 expr up inconclusive
COc1ccc(C2CC2/C(=N/O)c2ccccc2)cc1 (stereo not given)	RGS4 inh inconclusive, BRCA1 expr up 11µM
O=C(N/N=C/c1ccc(Br)s1)c1c[nH]c2ccccc12	DRD3 antagonist -55
CCOc1cc(C(=O)Nc2ccc(-c3nnc4n3CCCCC4)cc2)cc(OCC)c1OCC	RGS4 inh inconclusive (no result: DRD3 antagonist, B2AR arrestin)
CCC(C)NC(=O)C1CCN(S(=O)(=O)c2ccc3c(c2)CCCN3C(C)=O)CC1 (stereo not given)	none (no result: DRD3 antagonist, B2AR arrestin, BRCA1 expr up)
CC(C)(C)NC(=O)C(c1ccc(F)cc1)N(Cc1ccccc1Cl)C(=O)c1ccn[nH]1 (stereo not given)	B2AR arrestin 1µM
CSCc1ccc(C(=O)Nc2ccc(C(N)=O)cc2)cc1	BRCA1 expr up 5.62µM
CCOc1cccc(OCCCNCCCOC)c1	DRD3 antagonist -58.7
O=C(Cn1nnc(-c2ccc(C(F)(F)F)cc2)n1)NCCc1ccccc1	none (no result: DRD3 antagonist, B2AR arrestin)
COc1ccc(C[C@@H]2CN3C(=NC[C@@H]3C)N2C[C@H](C)NC(=O)c2ccc(C)c(Br)c2)cc1	none
CCN(Cc1ccccc1)C(=O)c1[nH]c2ccc(OC)cc2c1C	none
CC1CN(C(=O)CCC(=O)NCCCN2C(C)CCCC2C)c2ccccc2O1 (stereo not given)	none
C=C1SC(Nc2c(C)cc(C)cc2C)=NC12CCCCC2	DRD3 antagonist -54.4
CCN1CCC[C@H]1CNC(=O)c1c(OC)ccc(Br)c1OC	DRD3 antagonist -55
Clc1ccc(Cl)c(OCCN2CCCC2)c1	DRD3 antagonist -75
Cc1cccc(Cc2nnc(CCC(=O)N(C)CCc3ccccc3)o2)c1	BRCA1 expr up 3.5µM
Cc1ccc(Sc2ccc(N3CCCC(C(=O)Nc4ccc(Br)cc4)C3)nn2)cc1 (stereo not given)	none (no result: DRD3 antagonist, B2AR arrestin)
O=P(Cc1nnco1)(c1ccccc1)c1ccccc1	DRD3 antagonist -63
COc1cc(/C=N/NC(=O)c2cc(-c3cccs3)nc3ccccc23)ccc1O	none
CN(C)c1ccc(CNC(=O)C2CCC(CNc3c(N4CCCCC4)c(=O)c3=O)CC2)cc1 (stereo not given)	none
Cc1cc(C)c2sc(N(CCN(C)C)C(=O)c3ccc4ccccc4c3)nc2c1	DRD3 antagonist inconclusive
CS(=O)(=O)c1ccc2nc(NC(=O)c3cc([N+](=O)[O-])cc([N+](=O)[O-])c3)sc2c1	none
Cc1ccc(-c2nnc(N3CCCCC3)c3ccccc23)cc1S(=O)(=O)N(C)C	none
O=C(CSc1nc2ccccc2o1)Nc1ccc(N2CCOCC2)c(Cl)c1	BRCA1 expr up 6.3µM
CC(=O)Nc1ccc(CN2C(=O)C(C)(C)ON=C2c2ccc(NC(C)=O)cc2)cc1	none (no result: RGS4 inh, B2AR arrestin)
CCOc1cc(C(=S)N2CCOCC2)ccc1OS(=O)(=O)c1ccccc1[N+](=O)[O-]	B2AR arrestin 1.2µM
CCN(c1ccccc1)S(=O)(=O)c1ccc(C(=O)N2CCN(c3ccccc3F)CC2)cc1	none (no result: RGS4 inh, B2AR arrestin)
Cc1cccc(OCCCN2CCCCCC2)c1	DRD3 antagonist -51
CCc1cccc(OCCCCN(CC)CC)c1	DRD3 antagonist -73.5
